Test results reported in PubChem BioAssay.
Active and inactive are the calls of the source.

Legend:
[1] = tested on: PRMT1 (protein arginine N-methyltransferase 1); experiment: small molecules binding arginine methyltransferase PRMT1 – biochemical, small-molecule microarray, 635 nm fluorescence, primary screen (AID 1088); conditions: higher = more signal;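 note: binding of Prmt1 protein to compounds spotted on small-molecule microarray slides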
[2] = growth effects on S. cerevisiae YJM789 – YJM789 clinical isolate, OD600, 24 h, basal, primary screen (AID 1089); conditions: higher = more signal, called active from +8 up or from −8 down;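 note: growth of clinical yeast isolate S. cerevisiae YJM 789 seeded 1000 cells per well; test concentration not given here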
[3] = S. pombe growth modifiers, basal conditions – strain 972, OD600, 24 h, no modulator, primary screen (AID 1090);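 note: basal condition with compound alone and no growth modifier present; test concentration not given here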; conditions: S. pombe 972 growth, higher = more signal, called active from +8 up or from −8 down
[4] = budding yeast growth modifiers under rapamycin – strain BY4716, OD600, 96 h, primary screen (AID 1091); note: test concentration not given here; conditions: S. cerevisiae BY4716 + rapamycin, higher = more signal, called active from +8 up or from −8 down
[5] = biological target: Torsin-1A-interacting protein 2 (Homo sapiens) (UniProt Q8NFQ8); experiment: small molecules binding lysate-expressed LULL1 – cell lysate, human LULL1 lysate, 635/667 nm fluorescence, primary screen (AID 1092); conditions: small-molecule microarray, hLULL1 lysate binding, 635 nm fluorescence; higher = more signal;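 note: probe is lysate of COS7 cells overexpressing human LULL1; score merges per-feature 667 nm fluorescence with signal-to-noise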
[6] = optical density change of DRC41 E. coli – strain DRC41, OD650, 24 h, E. coli filamentation project, primary screen (AID 1093);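 note: MC1000 strain lacking acrAB efflux and sulA so SOS filamentation is blocked; test concentration not given here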; conditions: E. coli DRC41 growth, higher = more signal, called active from +8 up or from −8 down
[7] = probe aLefty2 binding to arrayed compounds – biochemical, biotinylated probe, 635/667 nm fluorescence, primary screen (AID 1094); conditions: small-molecule microarray, higher = more signal;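 note: score merges spot fluorescence near 667 nm with spot signal-to-noise ratio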
[8] = tested on: Noggin (protein binding on small-molecule microarray); experiment: small molecules binding Noggin protein – biochemical, 635/667 nm fluorescence, primary screen (AID 1095); conditions: 635 nm fluorescence, higher = more signal;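 note: score merges 667 nm feature fluorescence with signal to noise over triplicate slides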
[9] = biological target: Neurogenic locus notch homolog protein 3 (Homo sapiens) (UniProt Q9UM47); experiment: small molecules binding NOTCH3 protein – biochemical, 635/667 nm fluorescence, primary screen (AID 1096); conditions: small-molecule microarray, 635 nm fluorescence, higher = more signal
[10] = probe aEGFR binding to arrayed compounds – biochemical, biotinylated probe, 635/667 nm fluorescence, primary screen (AID 1097); conditions: small-molecule microarray, higher = more signal;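 note: probe is a biotinylated anti-EGFR antibody binding compounds printed on slides; score combines fluorescence near 667 nm and signal to noise of each spot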
[11] = tested on: Plasmodium falciparum Sir2 (PF13_0152, Sir2A); experiment: Plasmodium falciparum Sir2A binding compounds – biochemical, small-molecule microarray, 635 nm fluorescence, primary screen (AID 1098); conditions: fluorescence 635 nm, higher = more signal;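 note: score merges spot fluorescence intensity with its signal-to-noise ratio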
[12] = probe aDKK1 binding to arrayed compounds – biochemical, biotinylated probe, 635/667 nm fluorescence, primary screen (AID 1099); conditions: small-molecule microarray, higher = more signal;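 note: score merges 667nm spot fluorescence with signal to noise across triplicate slides; reference of the scale not given here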
[13] = probe aCHRDL2 binding to arrayed compounds – biochemical, biotinylated probe, 635/667 nm fluorescence, primary screen (AID 1100); conditions: small-molecule microarray, higher = more signal
[14] = change in splice reporter luminescence, either direction, cell-based, HEK293, spliceosome inhibition project, primary screen (AID 1101); conditions: HEK293 splicing luciferase reporter, 24 h, higher = more signal, called active from +8 up or from −8 down;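 note: HEK293 cells carrying a splicing-competent luciferase reporter gene; test concentration not given here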
[15] = biological target: Fibroblast growth factor 10 (Homo sapiens) (UniProt O15520); experiment: compounds binding fibroblast growth factor 10 – biochemical, small-molecule microarray, 635 nm fluorescence, primary screen (AID 1102); conditions: FGF10 binding, fluorescence 635 nm, higher = more signal
[16] = tested on: glycogen synthase kinase-3 (GSK3A per assay name; protocol says GSK3B); experiment: compounds binding glycogen synthase kinase-3 – biochemical, small-molecule microarray, 635 nm fluorescence, GSK3A, primary screen (AID 1103); conditions: fluorescence 635 nm, higher = more signal; note: the record names both GSK3A and GSK3B
[17] = biological target: Epidermal growth factor receptor (Homo sapiens) (UniProt P00533); experiment: compounds binding epidermal growth factor receptor – biochemical, small-molecule microarray, 635 nm fluorescence, primary screen (AID 1104); conditions: EGFR binding, higher = more signal;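 note: score merges 667 nm emission intensity with spot signal to noise over triplicate slides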
[18] = biological target: Follistatin-related protein 3 (Homo sapiens) (UniProt O95633); experiment: compounds binding follistatin-related protein 3 – biochemical, small-molecule microarray, 635 nm fluorescence, primary screen (AID 1105); conditions: FSTL3 binding, higher = more signal;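 note: score merges emission near 667 nm and signal to noise per printed spot across three slides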
[19] = biological target: Dickkopf-related protein 1 (Homo sapiens) (UniProt O94907); experiment: small molecules binding DKK1 protein – biochemical, small-molecule microarray, 635 nm fluorescence scan, primary screen (AID 1106); conditions: higher = more signal;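 note: score merges emission near 667 nm with signal to noise over three replicate slides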
[20] = tested on: Inhibin beta A chain (activin A); experiment: small molecules binding activin A – biochemical, small-molecule microarray, 635 nm fluorescence scan, primary screen (AID 1107); conditions: INHBA, higher = more signal;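 note: mouse activin A protein probed at 4.33 µg/mL on printed slides; score merges bound-protein fluorescence near 667 nm with spot signal-to-noise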

Follistatin-related protein 3 (Homo sapiens), sequence (O95633 whole entry, looked up): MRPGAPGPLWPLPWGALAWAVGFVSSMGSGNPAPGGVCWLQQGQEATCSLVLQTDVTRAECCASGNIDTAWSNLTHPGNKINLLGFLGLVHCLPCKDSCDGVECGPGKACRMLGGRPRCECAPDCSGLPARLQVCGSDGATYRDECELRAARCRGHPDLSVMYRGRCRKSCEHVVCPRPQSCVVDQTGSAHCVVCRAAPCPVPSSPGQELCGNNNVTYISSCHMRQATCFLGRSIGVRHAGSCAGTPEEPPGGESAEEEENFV
Fibroblast growth factor 10 (Homo sapiens), sequence (O15520 whole entry, looked up): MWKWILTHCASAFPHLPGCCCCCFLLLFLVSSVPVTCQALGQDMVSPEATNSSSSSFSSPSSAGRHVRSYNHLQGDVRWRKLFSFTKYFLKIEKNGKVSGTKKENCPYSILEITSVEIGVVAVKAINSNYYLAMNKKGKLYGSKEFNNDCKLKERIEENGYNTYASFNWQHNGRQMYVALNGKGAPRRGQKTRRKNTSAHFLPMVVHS
Epidermal growth factor receptor (Homo sapiens), sequence (P00533 whole entry, looked up): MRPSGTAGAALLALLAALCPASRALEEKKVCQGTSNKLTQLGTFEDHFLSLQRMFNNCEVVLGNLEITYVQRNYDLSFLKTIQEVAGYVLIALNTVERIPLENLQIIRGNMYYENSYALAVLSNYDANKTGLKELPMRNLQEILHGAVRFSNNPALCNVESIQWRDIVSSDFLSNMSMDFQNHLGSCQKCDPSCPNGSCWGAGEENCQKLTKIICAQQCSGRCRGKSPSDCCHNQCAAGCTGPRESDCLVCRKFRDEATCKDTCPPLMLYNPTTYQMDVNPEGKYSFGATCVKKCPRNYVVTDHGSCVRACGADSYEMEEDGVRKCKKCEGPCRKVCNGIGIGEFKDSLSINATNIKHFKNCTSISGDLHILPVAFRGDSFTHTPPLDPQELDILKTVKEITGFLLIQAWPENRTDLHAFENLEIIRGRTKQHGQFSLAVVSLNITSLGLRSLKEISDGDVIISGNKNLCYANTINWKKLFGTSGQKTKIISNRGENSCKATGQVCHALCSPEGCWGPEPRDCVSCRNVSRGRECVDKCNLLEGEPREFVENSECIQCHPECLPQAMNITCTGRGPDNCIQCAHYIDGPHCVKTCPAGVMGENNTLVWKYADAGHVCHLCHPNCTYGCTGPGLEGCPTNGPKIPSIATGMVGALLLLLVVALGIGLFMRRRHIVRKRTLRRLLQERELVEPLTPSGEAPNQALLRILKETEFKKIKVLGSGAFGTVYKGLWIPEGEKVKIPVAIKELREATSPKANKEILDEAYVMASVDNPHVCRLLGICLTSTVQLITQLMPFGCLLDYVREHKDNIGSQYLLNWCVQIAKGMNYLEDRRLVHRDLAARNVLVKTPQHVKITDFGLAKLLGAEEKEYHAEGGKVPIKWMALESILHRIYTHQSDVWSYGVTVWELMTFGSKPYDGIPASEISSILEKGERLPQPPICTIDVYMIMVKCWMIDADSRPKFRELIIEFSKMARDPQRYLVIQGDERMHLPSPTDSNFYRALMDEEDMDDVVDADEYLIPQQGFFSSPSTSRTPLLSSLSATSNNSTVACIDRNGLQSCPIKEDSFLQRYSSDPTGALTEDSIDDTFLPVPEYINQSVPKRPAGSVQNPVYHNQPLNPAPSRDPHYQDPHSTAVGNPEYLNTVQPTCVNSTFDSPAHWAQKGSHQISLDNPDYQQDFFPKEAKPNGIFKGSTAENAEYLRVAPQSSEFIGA
Dickkopf-related protein 1 (Homo sapiens), sequence (O94907 whole entry, looked up): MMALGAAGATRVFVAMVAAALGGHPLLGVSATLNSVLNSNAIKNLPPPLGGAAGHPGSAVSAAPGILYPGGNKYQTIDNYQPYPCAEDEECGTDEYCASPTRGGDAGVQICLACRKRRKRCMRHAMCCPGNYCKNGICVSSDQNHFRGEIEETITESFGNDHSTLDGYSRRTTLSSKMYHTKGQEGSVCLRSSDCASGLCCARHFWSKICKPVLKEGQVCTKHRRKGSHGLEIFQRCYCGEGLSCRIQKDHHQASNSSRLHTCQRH
Torsin-1A-interacting protein 2 (Homo sapiens), sequence (Q8NFQ8 whole entry, looked up): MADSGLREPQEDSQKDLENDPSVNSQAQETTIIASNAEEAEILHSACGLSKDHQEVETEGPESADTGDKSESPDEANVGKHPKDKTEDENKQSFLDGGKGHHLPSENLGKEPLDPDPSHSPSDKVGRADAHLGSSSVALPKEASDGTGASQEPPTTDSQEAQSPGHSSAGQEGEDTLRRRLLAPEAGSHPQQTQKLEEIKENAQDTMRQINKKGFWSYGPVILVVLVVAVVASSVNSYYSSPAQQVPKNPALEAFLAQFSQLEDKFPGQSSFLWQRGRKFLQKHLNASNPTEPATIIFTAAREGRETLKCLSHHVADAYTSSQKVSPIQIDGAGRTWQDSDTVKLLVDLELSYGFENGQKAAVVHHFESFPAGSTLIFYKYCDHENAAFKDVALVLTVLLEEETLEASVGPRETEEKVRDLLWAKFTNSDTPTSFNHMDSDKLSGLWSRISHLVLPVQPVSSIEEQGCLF
Neurogenic locus notch homolog protein 3 (Homo sapiens), sequence (Q9UM47 whole entry, looked up): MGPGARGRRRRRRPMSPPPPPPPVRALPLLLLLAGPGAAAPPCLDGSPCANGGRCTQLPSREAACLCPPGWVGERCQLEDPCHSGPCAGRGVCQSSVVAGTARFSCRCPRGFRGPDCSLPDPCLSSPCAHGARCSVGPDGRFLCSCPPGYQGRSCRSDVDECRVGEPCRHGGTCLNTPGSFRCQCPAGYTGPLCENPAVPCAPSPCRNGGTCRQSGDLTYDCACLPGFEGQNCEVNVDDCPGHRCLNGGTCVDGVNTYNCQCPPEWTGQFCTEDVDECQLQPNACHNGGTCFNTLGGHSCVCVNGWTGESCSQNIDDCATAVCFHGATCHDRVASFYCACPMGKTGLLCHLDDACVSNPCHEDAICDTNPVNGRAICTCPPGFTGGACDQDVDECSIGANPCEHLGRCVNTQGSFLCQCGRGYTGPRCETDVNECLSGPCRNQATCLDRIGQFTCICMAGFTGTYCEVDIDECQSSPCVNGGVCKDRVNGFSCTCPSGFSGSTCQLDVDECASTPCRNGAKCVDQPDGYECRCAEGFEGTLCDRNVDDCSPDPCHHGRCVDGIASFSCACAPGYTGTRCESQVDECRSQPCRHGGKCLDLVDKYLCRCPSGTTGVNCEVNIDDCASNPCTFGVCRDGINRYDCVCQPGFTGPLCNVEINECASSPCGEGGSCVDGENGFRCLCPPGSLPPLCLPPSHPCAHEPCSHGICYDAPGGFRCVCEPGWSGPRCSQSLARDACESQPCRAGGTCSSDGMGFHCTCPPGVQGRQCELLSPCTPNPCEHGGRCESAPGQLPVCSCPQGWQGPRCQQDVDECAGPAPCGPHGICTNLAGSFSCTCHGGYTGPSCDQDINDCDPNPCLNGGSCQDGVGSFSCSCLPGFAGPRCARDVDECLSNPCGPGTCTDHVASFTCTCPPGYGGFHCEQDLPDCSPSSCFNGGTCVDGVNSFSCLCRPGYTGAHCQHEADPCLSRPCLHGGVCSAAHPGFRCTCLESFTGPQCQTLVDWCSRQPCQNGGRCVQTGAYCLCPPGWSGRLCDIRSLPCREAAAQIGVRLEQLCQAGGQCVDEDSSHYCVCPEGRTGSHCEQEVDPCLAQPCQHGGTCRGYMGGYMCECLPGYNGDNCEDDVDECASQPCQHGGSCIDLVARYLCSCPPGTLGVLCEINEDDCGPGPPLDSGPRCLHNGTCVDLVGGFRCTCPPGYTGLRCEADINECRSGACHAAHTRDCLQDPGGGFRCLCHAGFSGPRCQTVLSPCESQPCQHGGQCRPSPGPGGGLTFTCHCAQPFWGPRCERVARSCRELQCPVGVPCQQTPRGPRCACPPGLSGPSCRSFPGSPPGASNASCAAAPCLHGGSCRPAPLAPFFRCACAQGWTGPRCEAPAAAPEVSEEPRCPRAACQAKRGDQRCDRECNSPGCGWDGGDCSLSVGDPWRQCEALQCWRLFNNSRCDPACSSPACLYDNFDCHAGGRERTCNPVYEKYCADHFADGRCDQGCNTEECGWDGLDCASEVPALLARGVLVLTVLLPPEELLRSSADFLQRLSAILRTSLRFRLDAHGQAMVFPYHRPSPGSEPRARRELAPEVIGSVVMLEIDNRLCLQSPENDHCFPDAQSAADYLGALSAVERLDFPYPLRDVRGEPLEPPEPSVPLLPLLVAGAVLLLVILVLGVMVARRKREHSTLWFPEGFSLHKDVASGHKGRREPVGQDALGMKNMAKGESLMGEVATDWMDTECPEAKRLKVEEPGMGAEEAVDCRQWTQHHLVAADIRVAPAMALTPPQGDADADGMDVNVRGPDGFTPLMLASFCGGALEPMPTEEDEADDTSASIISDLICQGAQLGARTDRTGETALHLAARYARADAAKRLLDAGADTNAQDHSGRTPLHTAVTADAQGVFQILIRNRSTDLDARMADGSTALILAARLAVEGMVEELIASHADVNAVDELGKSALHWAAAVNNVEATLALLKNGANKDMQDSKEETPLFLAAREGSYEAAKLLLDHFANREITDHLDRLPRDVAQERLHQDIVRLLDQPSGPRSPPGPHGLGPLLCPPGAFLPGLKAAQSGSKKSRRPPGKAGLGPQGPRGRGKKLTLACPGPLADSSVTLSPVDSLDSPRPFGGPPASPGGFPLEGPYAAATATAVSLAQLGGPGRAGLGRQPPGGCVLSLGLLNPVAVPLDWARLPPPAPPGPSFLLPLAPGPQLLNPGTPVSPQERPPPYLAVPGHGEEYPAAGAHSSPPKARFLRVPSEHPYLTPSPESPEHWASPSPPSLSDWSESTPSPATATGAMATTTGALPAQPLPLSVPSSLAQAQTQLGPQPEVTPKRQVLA

COc1ccc(C(O)C2C=CC3C(=O)N(c4ccccc4)C(=O)C3N2Nc2ccc(C(C)C)cc2)c2ccccc12 (stereo not given)
composite z-score [1]: 1.56
z-score [2]: 0.254 (inactive)
z-score [3]: 0.227 (inactive)
z-score [4]: -0.519 (inactive)
composite z-score [5]: 3.61
z-score [6]: -1.08 (inactive)
composite z-score [7]: 0.204
composite z-score [8]: 0.0754
composite z-score [9]: 1.07
composite z-score [10]: -0.0019
composite z-score [11]: 1.6
composite z-score [12]: 0.661
composite z-score [13]: 0.942
z-score [14]: 0.48 (inactive)
composite z-score [15]: 0.839
composite z-score [16]: 1.29
composite z-score [17]: 0.0751
composite z-score [18]: 1.04
composite z-score [19]: -0.0879
composite z-score [20]: 0.87

COc1cccc(/C=C(\C#N)C(=O)Nc2c(C)n(C)n(-c3ccccc3)c2=O)c1
composite z-score [1]: 0.564
z-score [2]: -1.58 (inactive)
z-score [3]: -0.958 (inactive)
z-score [4]: -0.978 (inactive)
composite z-score [5]: 2.66
z-score [6]: -0.23 (inactive)
composite z-score [7]: 0.0852
composite z-score [8]: 0.161
composite z-score [9]: 0.539
composite z-score [10]: -0.0828
composite z-score [11]: 0.129
composite z-score [12]: -0.0045
composite z-score [13]: 0.0654
z-score [14]: -0.238 (inactive)
composite z-score [15]: 0.179
composite z-score [16]: 0.497
composite z-score [17]: 0.413
composite z-score [18]: 0.447
composite z-score [19]: 0.0952
composite z-score [20]: 0.141

CCCCC(=C=CC[C@H](O)c1ccc(OCCO)cc1)C[C@H](O)COCc1ccccc1
composite z-score [1]: 0.857
z-score [2]: 0.85 (inactive)
z-score [3]: -1.43 (inactive)
z-score [4]: -0.374 (inactive)
composite z-score [5]: 1.36
z-score [6]: 0.125 (inactive)
composite z-score [7]: -0.116
composite z-score [8]: 0.395
composite z-score [9]: -0.36
composite z-score [10]: 0.0028
composite z-score [11]: 1.07
composite z-score [12]: -0.221
composite z-score [13]: -0.0323
z-score [14]: -0.639 (inactive)
composite z-score [15]: 0.793
composite z-score [16]: -0.171
composite z-score [17]: -0.304
composite z-score [18]: -0.603
composite z-score [19]: -0.259
composite z-score [20]: 1.12

CN1C(=O)C2C=CC(C(O)c3ccc(F)cc3)N(NC(=O)OC(C)(C)C)C2C1=O (stereo not given)
composite z-score [1]: 0.219
z-score [2]: 1.19 (inactive)
z-score [3]: 2.11 (inactive)
z-score [4]: 1.71 (inactive)
composite z-score [5]: 3.28
z-score [6]: -1.31 (inactive)
composite z-score [7]: -0.0154
composite z-score [8]: -0.205
composite z-score [9]: 0.816
composite z-score [10]: -0.0531
composite z-score [11]: 0.578
composite z-score [12]: -0.066
composite z-score [13]: 0.535
z-score [14]: 1.15 (inactive)
composite z-score [15]: 0.45
composite z-score [16]: 0.336
composite z-score [17]: -0.196
composite z-score [18]: 0.15
composite z-score [19]: -0.767
composite z-score [20]: 0.471

C=C/C=C/[C@@H]1C(=C)CN([C@@H](Cc2ccccc2)C(=O)OC)[C@H]1[C@@H](O)Cc1ccccc1
composite z-score [1]: 1.44
z-score [2]: -0.03 (inactive)
z-score [3]: -1.63 (inactive)
z-score [4]: 0.415 (inactive)
composite z-score [5]: 1.57
z-score [6]: 0.85 (inactive)
composite z-score [7]: -0.0975
composite z-score [8]: 0.0905
composite z-score [9]: 0.731
composite z-score [10]: -0.0228
composite z-score [11]: 0.742
composite z-score [12]: -0.369
composite z-score [13]: -0.186
z-score [14]: 0.844 (inactive)
composite z-score [15]: 0.716
composite z-score [16]: 0.754
composite z-score [17]: -0.08
composite z-score [18]: 0.509
composite z-score [19]: 0.473
composite z-score [20]: 1.2

COc1ccc(CCNC(=O)[C@@]2(Cc3ccccc3I)c3ccccc3C(=O)N(Cc3ccccc3Cl)[C@H]2c2ccc(CO)cc2)cc1
composite z-score [1]: 1.46
z-score [2]: -0.372 (inactive)
z-score [3]: -0.645 (inactive)
z-score [4]: -0.0387 (inactive)
composite z-score [5]: 2.35
z-score [6]: -1.3 (inactive)
composite z-score [7]: 0.23
composite z-score [8]: -0.383
composite z-score [9]: 0.0854
composite z-score [10]: 0.0284
composite z-score [11]: 1.79
composite z-score [12]: 0.316
composite z-score [13]: 0.646
z-score [14]: -1.55 (inactive)
composite z-score [15]: 0.202
composite z-score [16]: -0.181
composite z-score [17]: -0.662
composite z-score [18]: -0.407
composite z-score [19]: -0.735
composite z-score [20]: 0.0137

COc1ccc([Si](C)(C)[C@H]2[C@H](CCO)O[C@@]3(C(=O)N(Cc4ccccc4)c4ccc(N5CCOC5=O)cc43)[C@@H]2C)cc1
composite z-score [1]: 1.13
z-score [2]: 0.948 (inactive)
z-score [3]: -0.0089 (inactive)
z-score [4]: 16.7 (active)
composite z-score [5]: 1.64
z-score [6]: 0.147 (inactive)
composite z-score [7]: -0.0769
composite z-score [8]: 0.517
composite z-score [9]: 1.12
composite z-score [10]: -0.0152
composite z-score [11]: 0.821
composite z-score [12]: 0.0261
composite z-score [13]: -0.214
z-score [14]: -0.711 (inactive)
composite z-score [15]: 0.977
composite z-score [16]: 0.411
composite z-score [17]: 0.398
composite z-score [18]: 0.277
composite z-score [19]: 0.0837
composite z-score [20]: 0.212

COC(=O)[C@@]1(Cc2ccc(F)cc2)[C@H]2c3cc(C(=O)N(C)C)n(Cc4c(CO)[nH]cc(C)c4=O)c3C[C@H]2CN1C(=O)c1ccccc1
composite z-score [1]: -0.51
z-score [2]: 0.342 (inactive)
z-score [3]: -0.392 (inactive)
z-score [4]: 0.796 (inactive)
composite z-score [5]: 1.63
z-score [6]: -0.893 (inactive)
composite z-score [7]: 0.378
composite z-score [8]: -0.115
composite z-score [9]: -0.032
composite z-score [10]: 0.297
composite z-score [11]: -0.0424
composite z-score [12]: 0.617
composite z-score [13]: 0.721
z-score [14]: -0.73 (inactive)
composite z-score [15]: 0.663
composite z-score [16]: -0.271
composite z-score [17]: 0.0656
composite z-score [18]: -0.217
composite z-score [19]: -0.12
composite z-score [20]: 0.693

COCC(=C=CC[C@@H](O)c1cccc(OCCO)c1)CCO
composite z-score [1]: 0.783
z-score [2]: 0.0995 (inactive)
z-score [3]: 0.114 (inactive)
z-score [4]: -0.0032 (inactive)
composite z-score [5]: 0.939
z-score [6]: 0.0464 (inactive)
composite z-score [7]: -0.171
composite z-score [8]: 0.225
composite z-score [9]: 0.669
composite z-score [10]: 0.102
composite z-score [11]: 1.03
composite z-score [12]: 0.0771
composite z-score [13]: 0.268
z-score [14]: 0.317 (inactive)
composite z-score [15]: 0.984
composite z-score [16]: 0.162
composite z-score [17]: -0.846
composite z-score [18]: 0.167
composite z-score [19]: -0.111
composite z-score [20]: 0.598
